Most compounds without a hit are left out; they make up all but 0.43% or so of the library.
GAA glycogen: qHTS Assay for Inhibitors and Activators of Human alpha-Glucosidase Cleavage of Glycogen. Lysosomal alpha-glucosidase (Homo sapiens), P10253. recombinant GAA, glycogen substrate, Amplex Red glucose oxidase fluorescence. Potency, µM (titrated, usually from 76.4 µM), actives largely listed as inhibitors. 300,000 tested, 0.38% active. AID 2100, 2009;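 also: the screen sought inhibitors and activators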
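qHTS, 1536-well; enzyme 4 nM final; cpd up to 77 uM; substrate bovine liver glycogen 30 ug; 50 mM citrate/phosphate pH 5.0, 0.01% Tween-20; 37 C, 40 min; Amplex Red detection 45 min RT; Hill fit → AC50.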
GAA inh: qHTS Assay for Inhibitors of Human alpha-Glucosidase as a Potential Chaperone Treatment of Pompe Disease | Lysosomal alpha-glucosidase (Homo sapiens), P10253 | purified human GAA, 4-MU-alpha-glucoside fluorescence | Potency, µM (highest dose often 76.9 µM), actives largely listed as inhibitors | 200,000 tested, 0.005% active | AID 1466, 2008
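Activity normalized between no-enzyme (basal) and enzyme-only wells. Conditions: 4 nM human enzyme, 400 uM fluorogenic substrate, citrate/phosphate pH 5.0 with Tween-20, 20 min room temperature, compounds up to 77 uM.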
aGlu spleen mod: qHTS Assay for Inhibitors and Activators of Human alpha-Glucosidase From Spleen Homogenate. Lysosomal alpha-glucosidase (Homo sapiens), P10253. human spleen homogenate, 4-MU-alpha-glucoside fluorescence. Potency, µM (titrated, usually from 79.9 µM), usual class: inhibitors. 240,000 tested, 0.006% active
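Human spleen homogenate (1 ug) incubated with compounds and 1 mM 4-methylumbelliferyl-alpha-D-glucopyranoside in pH 5.0 citrate/phosphate buffer, 37 C, 40 min. Stopped at pH 10; 4-MU fluorescence (Ex 365/Em 440 nm); AC50 by Hill fit.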
GLA inh pH 4.5: qHTS Assay for Inhibitors of Human alpha-Galactosidase at pH 4.5. AID 1467, 2008. 230,000 tested, under 10 active. activity change, negative = inhibition, % at 105 µM. purified enzyme, 4-MU-alpha-Gal fluorescence, pH 4.5. Alpha-galactosidase A (Homo sapiens), P06280
N370S GC mod: qHTS Assay for Inhibitors and Activators of N370S glucocerebrosidase as a Potential Chaperone Treatment of Gaucher Disease; N370S GC spleen homogenate, 4MU-glucoside fluorescence; Potency, µM (highest dose often 59.4 µM), actives largely listed as inhibitors; 330,000 tested, 0.092% active; AID 2101, 2009
aGal spleen mod: qHTS Assay for Inhibitors and Activators of Human alpha-Galactosidase From Spleen Homogenate; human spleen homogenate, 4MU-alpha-Gal fluorescence, 40 min; 240,000 tested, 0.008% active; Alpha-galactosidase A (Homo sapiens), P06280; Potency, µM (titrated, usually from 80 µM), most hits filed as inhibitors
Target sequence (P06280 32-429 limits assumed): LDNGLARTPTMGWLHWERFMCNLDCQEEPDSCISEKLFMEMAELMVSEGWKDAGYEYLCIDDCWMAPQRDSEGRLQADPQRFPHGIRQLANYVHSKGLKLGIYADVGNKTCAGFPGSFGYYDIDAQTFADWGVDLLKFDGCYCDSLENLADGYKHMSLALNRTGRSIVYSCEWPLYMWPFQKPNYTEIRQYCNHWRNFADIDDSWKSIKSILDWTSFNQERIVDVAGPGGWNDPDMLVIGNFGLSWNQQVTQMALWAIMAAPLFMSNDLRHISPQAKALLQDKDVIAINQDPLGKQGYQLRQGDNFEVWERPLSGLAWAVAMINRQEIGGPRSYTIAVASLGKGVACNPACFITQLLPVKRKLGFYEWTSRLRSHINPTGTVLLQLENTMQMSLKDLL
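Human spleen homogenate (1 ug) was the enzyme source, with 4-methylumbelliferyl-alpha-D-galactopyranoside (1 mM final) in pH 5.0 citrate buffer with 0.01% Tween-20. Compounds were titrated; after 40 min at 37C, NaOH/glycine stop, 4-MU fluorescence read; AC50 from Hill fits.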
Numbers stand for hits; . = inactive; ? = inconclusive; / = no result shown; [ ] = another dose, or the depositor's remark. Calls follow the shape of the dose curve; as a rule, active = well fitted curve in the direction sought with a large enough effect; inconclusive = small, poorly fitted or top-dose-only effect, or another doubt; inactive = no such curve, though single readings can be large; an effect the other way counts as inactive or inconclusive.

SMILES	GAA glycogen	GAA inh	aGlu spleen mod	GLA inh pH 4.5	N370S GC mod	aGal spleen mod
C/C(=N\NC(=O)CSCc1ccccc1Cl)c1cc(O)ccc1O	35µM	.	.	.	.	.
CC(=C/c1ccccc1)/C=N/n1c(-c2ccco2)n[nH]c1=S	25µM	.	.	.	.	.
CCOC(=O)CNC(=O)O[C@H]1C(=O)c2cc(OC)ccc2O[C@@H]1c1ccc(OC)c(Br)c1	/	/	.	.	.	.
O=C1C=C(NCc2ccccc2)c2ccccc2C1=O	.	.	.	.	.	.
CCCCN(CC)CCCn1cnc2c([nH]c3ccc(Cl)cc32)c1=O	.	/	/	/	/	/
C#CCOCCOCCOCCNc1nc(N2CCN(C(=O)CCCCCCCCCCNC(=O)[C@@H](CCSC)n3cc(CCO)nn3)CC2)nc(N2CCN(C(=O)CCCCCCCCCCNC(=O)[C@@H]([C@H](C)O)n3cc(C)nn3)CC2)n1	/	/	/	/	.	/
Cc1cc(N2CCC(C)CC2)nc2ccc(NC(=O)CCC(=O)N3CCN(c4ccccc4F)CC3)cc12	.	/	/	/	/	/
CC(C)(C)C(=O)/C=C/Nc1ccccc1O	14µM	.	.	.	.	.
COc1cccc(C(=O)/C=C/Nc2cc(C)ccc2O)c1	28µM	.	.	.	.	.
COc1cc2oc(-c3ccc(O)cc3)cc(=O)c2c(O)c1OC	.	/	.	.	10µM	.
CC(=O)Nc1cc(C(C)C)c(O)c(C(C)C)c1	11µM	.	.	.	.	.
CN(C)c1ccc(N/C=C/C(=O)C(C)(C)C)cc1	?	.	.	.	.	.
Cn1c(-c2ccc3c(c2)OCO3)cnc1NCc1cccc(Cl)c1	18µM	.	.	.	.	.
CC(=O)/C(=N/Nc1cccc(C)c1)N1CCOCC1	18µM	.	.	.	.	.
CCC(=O)Nc1cccc(C(=O)N(Cc2ccccc2)Cc2ccccc2)c1	.	/	/	/	7.1µM	/
Oc1ccc(/C=N/Nc2cc(N3CCCC3)nc(N3CCCC3)n2)cc1	25µM	.	.	.	.	.
COC1=C(C(=O)c2ccccc2)C(=O)C2(CC=C(C)C)C[C@H](C(=O)OCC(F)(F)F)C(C)(C)[C@@]1(CC=C(C)C)C2=O (tested in a mixture with another compound)	/	/	.	.	.	.
COc1ccc(C2C(CC(=O)O)=C(O)C(=O)N2c2ccccc2)cc1 (centres undefined)	14µM	.	.	.	.	.
COc1cc(/C=N/Nc2nc3ccccc3[nH]2)cc(OC)c1O	20µM	.	.	.	.	.
CC1(C)CC(=O)c2c(oc3cc(O)c(O)cc23)C1	7.9µM	.	.	.	.	.
Cc1cc(Nc2nc3c(c(=O)n(C)c(=O)n3C)n2C)n(-c2ccc(Cl)cc2)n1	25µM	.	.	.	.	.
Oc1ccc(Nc2ncnc3ccccc23)cc1	22µM	/	/	/	.	/
O=C(NNc1nc2cc3c(cc2s1)OCCO3)c1ccc(F)cc1	.	.	.	.	.	.
CCOc1cc(C2C3=C(CCCC3=O)NC3=C2C(=O)CCC3)cc(Cl)c1O	35.5µM	.	.	.	.	.
CC(=O)c1sc(NS(=O)(=O)c2ccc(C)cc2)nc1C	.	.	.	.	.	.
SMILES	GAA glycogen	GAA inh	aGlu spleen mod	GLA inh pH 4.5	N370S GC mod	aGal spleen mod
Cc1ccc(N2C(=O)CC(N3CCN(c4ccccn4)CC3)C2=O)cc1 (centres undefined)	.	.	.	.	.	.
C(=N\Nc1nc2ccccc2[nH]1)/c1ccc2c(c1)OCO2	16µM	.	/	.	.	.
CCCC12CN3CC(C)(CN(C1)C3c1ccc(CC)cc1)C2=O (centres undefined)	.	/	/	/	/	/
Cc1ccc(CNC(=O)Cn2c(=O)n(-c3ccc(C)c(F)c3)c(=O)c3sc4ccccc4c32)cc1	.	/	/	/	/	/
O=C(CSc1ncc(C(F)(F)F)cc1Cl)N1CCN(S(=O)(=O)c2ccccc2)CC1	?	35µM	.	.	/	.
CCCCCCCCCCCCCCCCn1cc[n+](Cc2ccccc2)c1C	/	/	.	/	.	.
c1ccc(Nc2nc(-c3ccoc3)nc3ccccc23)cc1	/	/	.	/	13µM	.
O=C(O)c1cc(-c2ccc(/C=N/Nc3ccc(Cl)cc3)o2)ccc1Cl	28µM	.	.	.	.	.
CN1CCN(c2ncc3nc(-c4ccc(Cl)cc4)c(=O)n(Cc4cccs4)c3n2)CC1	/	/	.	/	.	.
C=CCOc1cccc(CNc2ccc3[nH]c(=O)[nH]c3c2)c1	28µM	.	.	.	.	.
Clc1ccc(-c2nc3ccccn3c2Nc2ccc3c(c2)OCCO3)s1	10µM	/	/	/	/	/
N#Cc1c(/N=C/c2ccco2)sc2c1CCC2	22µM	.	.	.	.	.
CCNC(=O)CC1C(=O)N(c2cccc(OC)c2)C(=O)N1Cc1ccc(OC)c(OC)c1 (centres undefined)	.	/	/	/	/	/
COc1ccc(C(=O)NNC(=S)NC(=O)C(C)(C)C)cc1	7.9µM	.	.	.	.	.
CCOc1ccc2c(c1)-c1c(ssc1=S)C(C)(C)N2	20µM	.	?	.	.	.
COc1cc(CNc2ccc3[nH]c(=O)[nH]c3c2)ccc1OCc1ccccc1F	5.6µM	/	/	/	.	/
Cc1ccccc1Nc1c(-c2ccccc2O)nc2sccn12	11µM	/	/	/	/	/
Cc1ccc(NC(=O)c2[nH]cnc2C(=O)NN)cc1	20µM	?	.	.	.	.
Nc1n[nH]c2cc(=O)n(-c3cccc(C(F)(F)F)c3)nc12	32µM	.	.	.	.	.
COc1ccc2c(c1)c(C(=O)N/N=C/c1ccc(O)c(O)c1)c(C)n2C	31.6µM	.	.	.	.	.
COc1cccc(CNc2ccc(Br)cn2)c1O	?	.	.	.	.	.
CC(=O)O[C@@H](C)C#C[Si](C)(C)c1ccccc1	/	/	.	.	.	.
O=C(NNC(=S)NCCc1ccccc1)c1ccc(Br)s1	35µM	.	.	.	.	.
O=C(C1=C[C@H](c2ccc(C(F)(F)F)cc2)C[C@H](OCc2ccc(CO)cc2)O1)N1CCN(Cc2ccc3c(c2)OCO3)CC1	.	/	.	.	.	.
CCCNC(=S)Nc1ccc(Nc2ccccc2)cc1	16µM	.	.	.	.	.
CCN(/C(N)=N/c1nc(C)cc(C)n1)c1ccccc1	.	/	/	/	.	/
COc1ccccc1C1=Nn2c(nnc2-c2ccccc2C)SC1	/	/	.	/	.	.
O=C1CC(N(O)c2ccccc2)C(=O)N1c1ccc(Cl)c(Cl)c1 (centres undefined)	?	/	.	.	.	.
C/C(CCN1CCCc2nc(C)c(C)cc21)=N\O[C@@H](C)c1cc(-c2c(C)cc(C)cc2C)no1	/	/	.[17.4 µM]	/	.[12.8 µM]	.[17.5 µM]
Oc1ccc(/C=N/N2CCN(C3c4ccccc4-c4ccccc43)CC2)cc1	.	.[15.4 µM]	.	.	.	.

High-throughput results as filed in PubChem BioAssay.
